697 NFkB inh – inhibitors of PMA/ionomycin-induced NF-kB reporter, 697 cells, primary screen, B-cell NF-kB inhibitor project, cell-based, luminescence, uHTS; 697 B-cell NF-kB luciferase reporter, 16 h; inhibition, % at 4 µM; hit rate 0.33% among 330,000; in the data active = inhibition above about 35%
Jurkat NFkB inh – inhibitors of induced NF-kB luciferase reporter, primary screen, TCR NF-kB activation inhibitor project, cell-based, luminescence, uHTS | Jurkat, PMA/ionomycin-induced NF-kB luciferase reporter | inhibition, % at 4 µM | hit rate 0.53% among 330,000 | AID 435003, 2010; in the data active = inhibition above about 50%
Beta apoptosis – inhibitors of cytokine-induced beta cell apoptosis, primary screen, luminescence; hit rate 0.8% among 300,000; protection from apoptosis, % (concentration not given with the values); AID 435005, 2010; INS-1E cytokine-induced death, ATP luminescence, 48 h; percent of positive-control rescue, neutral wells zero;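 active = Every replicate reaches about 75%, or at least half do and their mean reaches it too, limit read from the data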;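 note: 0% = cytokine-treated negative control wells and 100% = positive control rescue; higher means more ATP so stronger rescue from cytokine killing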
Gli-Sufu block – Gli-Sufu pathway antagonists, primary screen, luciferase luminescence, Sufu-KO-LIGHT cells, uHTS; Sufu-KO-LIGHT fibroblasts, Gli luciferase reporter luminescence; AID 588413, 2011; inhibition, % at 5 µM; hit rate 0.74% among 340,000;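 active = inhibition above about 55%, limit read from the data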;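 note: 0% = DMSO-treated cells and 100% = wells with medium but no cells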
Mdm2-MdmX inh – inhibitors of human Mdm2-MdmX association, primary screen, cell-based, luminescence, split luciferase, SaOS-2, uHTS; hit rate 3% among 330,000; Protein Mdm4 (Homo sapiens) + E3 ubiquitin-protein ligase Mdm2 (Homo sapiens), …; SaOS-2 split-luciferase Mdm2/MdmX complementation; inhibition, % at 8 µM;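 active = inhibition of at least 50% at 8 µM in the primary screen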
Target sequence (O15151 whole entry, looked up): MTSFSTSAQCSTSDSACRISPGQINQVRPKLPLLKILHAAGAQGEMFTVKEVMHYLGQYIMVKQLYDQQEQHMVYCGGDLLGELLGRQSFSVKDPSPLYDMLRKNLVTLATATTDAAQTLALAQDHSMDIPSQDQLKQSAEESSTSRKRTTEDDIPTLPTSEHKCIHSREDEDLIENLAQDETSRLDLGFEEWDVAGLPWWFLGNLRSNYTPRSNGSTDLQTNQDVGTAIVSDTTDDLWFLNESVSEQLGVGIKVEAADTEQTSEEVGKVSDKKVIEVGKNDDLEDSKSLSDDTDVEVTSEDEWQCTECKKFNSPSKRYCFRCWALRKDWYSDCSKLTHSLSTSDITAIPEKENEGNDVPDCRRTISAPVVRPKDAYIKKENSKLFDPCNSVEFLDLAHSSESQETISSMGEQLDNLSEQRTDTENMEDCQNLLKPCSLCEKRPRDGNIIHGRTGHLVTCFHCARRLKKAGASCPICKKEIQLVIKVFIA
Target sequence (Q00987 whole entry, looked up): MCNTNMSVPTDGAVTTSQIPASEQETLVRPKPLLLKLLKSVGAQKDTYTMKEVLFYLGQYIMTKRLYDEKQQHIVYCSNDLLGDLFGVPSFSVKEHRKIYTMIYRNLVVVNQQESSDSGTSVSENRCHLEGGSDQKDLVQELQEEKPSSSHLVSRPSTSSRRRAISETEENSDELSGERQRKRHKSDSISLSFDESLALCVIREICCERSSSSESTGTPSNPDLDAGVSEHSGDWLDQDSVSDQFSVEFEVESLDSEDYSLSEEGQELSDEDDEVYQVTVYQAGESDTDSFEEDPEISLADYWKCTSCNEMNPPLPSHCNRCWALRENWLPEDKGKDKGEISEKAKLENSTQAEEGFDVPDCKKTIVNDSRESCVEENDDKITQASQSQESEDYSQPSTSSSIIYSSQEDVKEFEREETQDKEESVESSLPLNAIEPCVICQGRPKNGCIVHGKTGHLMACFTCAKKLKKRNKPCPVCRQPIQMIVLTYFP
Mdm2-MdmX conf – Mdm2-MdmX complex disruptors, retested hits, confirmation, luminescence, single concentration; shares compounds with Mdm2-MdmX inh; Mdm2-MdmX binding, luminescent assay; inhibition, % at 8 µM; hit rate 55% among 10,000; AID 489028, 2010; in the data active = inhibition above about 40%
FLuc counter – full-length luciferase signal inhibition, confirmation, counter-screen for Mdm2/MdmX interaction inhibitor project, cell-based, single concentration, SaOS-2 | shares compounds with Mdm2-MdmX inh | inhibition, % at 8 µM | hit rate 77% among 6,200 | SaOS-2 full-length luciferase counterscreen, luminescence;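 active = mean inhibition at 8 µM reaching about 37%, which flags the compound as non-specific, limit read from the data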;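 note: p53-null SaOS-2 cells with luciferase driven by a doxycycline-inducible promoter; compound on cells about two nights before reading with doxycycline added after day one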
An asterisk follows results filed as active; nt = no result shown. A selection: hits, their analogues and other compounds. The true share with any hit is near 4%.

SMILES	697 NFkB inh	Jurkat NFkB inh	Beta apoptosis	Gli-Sufu block	Mdm2-MdmX inh	Mdm2-MdmX conf	FLuc counter
CCOC(=O)C1=C(COC(=O)c2ncc(Cl)c(Cl)c2Cl)NC(=O)NC1C (centres undefined)	7	4	-2	0	24	nt	nt
CC(=O)Nc1ccc(N=Cc2c(O)c3ccccc3oc2=O)cc1	-7	-7	0	17	53*	33	nt
CN(C(=O)CSc1ncnc2ccccc12)C1CCCCC1	-55	-43	nt	-65	-38	nt	nt
O=C(Nc1cccc(Cl)c1)c1cc2c(=O)n3ccccc3nc2s1	10	4	-6	13	56*	18	nt
O=C(Nc1ccc(Cl)c([N+](=O)[O-])c1)C(Sc1ccccc1)c1ccccc1 (centres undefined)	13	7	14	4	88*	82*	24
Cc1ccc(S(=O)(=O)CCNC(=O)Cc2ccc(Cl)cc2)cc1	10	-10	nt	2	-5	nt	nt
CCOc1cc(/C=C\[N+](=O)[O-])ccc1OCC(=O)Nc1ccccc1C	5	4	80*	-2	96*	100*	51*
Cc1cc(C)c2nc(-c3ccccn3)cc(C(=O)NCc3ccc(S(N)(=O)=O)cc3)c2c1	3	-4	7	9	54*	-3	nt
COc1cccc(CN2CCN(c3ncccn3)CC2)c1OC	3	3	-7	6	-17	nt	nt
Cc1cc(C)c2c(N)c(C(=O)c3ccccc3Cl)sc2n1	-16	-5	3	-2	7	nt	nt
COc1ccc(NC(=O)CC2Nc3cc(C)c(C)cc3NC2=O)c([N+](=O)[O-])c1 (centres undefined)	5	-5	19	-12	88*	7	nt
O=C(NCc1ccc(F)cc1)C1CCCN1S(=O)(=O)c1cccc2nsnc12 (centres undefined)	-5	-6	nt	3	8	nt	nt
CN1CC(C(=O)Nc2ccc(F)c(Cl)c2)CC1=O (centres undefined)	-4	-10	-3	-32	-5	nt	nt
CCCCCC(=O)Nc1ccc(C(=O)COC(=O)Cn2cnc3c2c(=O)n(C)c(=O)n3C)cc1	-9	-5	-11	-9	29	nt	nt
CC(=O)c1cccc(NC(=O)C2=CN3CCS(=O)(=O)N=C3C=C2)c1	16	15	-3	-1	-6	nt	nt
CC(C)NC(=O)CN1C(=O)c2ccccc2S1(=O)=O	-20	-38	-4	5	-14	nt	nt
c1cncc(CNc2ncnc3ccc(-c4ccoc4)cc23)c1	-2	31	-11	-39	70*	69*	51*
CC(C)C[C@@H](CO)N(Cc1ccccc1)S(=O)(=O)N(Cc1ccccc1)[C@H](CO)CC(C)C	5	6	31	4	81*	19	nt
N#Cc1cc2c(nc1SCC(=O)Nc1sc3c(c1C#N)CCC3)CCC2	-92	-30	1	-42	-10	nt	nt
COc1cc2nc(SCc3ccc(Cl)cc3Cl)n(Cc3cccs3)c(=N)c2cc1OC	9	-5	1	13	2	nt	nt
COc1ccc(-c2cc3nc(CCl)[nH]c(=O)c3s2)cc1	-41	-45	4	-80	95*	30	nt
CSc1ncc(Cl)c(C(=O)Nc2nnc(SC/C=C/c3ccccc3)s2)n1	2	-7	5	3	10	nt	nt
COc1ccc(-c2nc(NC(=O)c3ccc(OCC(=O)Nc4ccc(F)cc4)c(OC)c3)sc2C)cc1	-7	29	-4	34	61*	46*	58*
O=C(NCCOc1ccc(Cl)cc1)C1CC(=O)N(c2ccc3c(c2)OCCO3)C1 (centres undefined)	0	-4	1	-4	-5	nt	nt
Cc1cccc(CSc2cccc3cccnc23)c1	-50	13	46	8	51*	67*	37*
SMILES	697 NFkB inh	Jurkat NFkB inh	Beta apoptosis	Gli-Sufu block	Mdm2-MdmX inh	Mdm2-MdmX conf	FLuc counter
CC1CN(S(=O)(=O)N2CCOCC2)CCN1S(=O)(=O)N1CCOCC1 (centres undefined)	19	-11	nt	0	-22	nt	nt
COc1ccc(C(CCN2CCCC(C)C2)c2c(OC)cc(OC)c3c(-c4ccccc4)cc(=O)oc23)cc1 (centres undefined)	13	16	51	30	100*	17	nt
Cc1ccc2c(c1)cc(C(=O)N[C@@H](Cc1ccccc1)C(=O)O)n2C	-12	6	1	13	18	nt	nt
CC1CCN(CC(CS(=O)(=O)c2ccc([N+](=O)[O-])cc2)N2CCC(C)CC2)CC1 (centres undefined)	11	18	-31	-16	100*	100*	50*
O=C(Cn1c(=O)c2cccn2c2ccccc21)Nc1cc(F)ccc1F	2	6	0	1	13	nt	nt
Cc1ccc2c(c1)C(=O)N1[C@H]3c4cc(Cl)ccc4OC[C@@H]3[C@H](c3ccccc3)[C@]1(C)C(=O)N2	4	-11	-5	-4	47	nt	nt
O=C(COC(=O)c1nc(Cl)ccc1Cl)NCc1ccccc1	16	10	6	5	1	nt	nt
COc1ccc(C2=NN(C(=O)c3ccco3)C(c3cc4ccccc4nc3Cl)C2)cc1 (centres undefined)	-12	-4	4	4	82*	8	nt
CCN(CC)S(=O)(=O)c1ccc(-c2nnc(SCC(=O)N3CCc4ccccc43)o2)cc1	2	-1	-11	3	75*	-11	nt
COc1ccc(/C=C/C(=O)Nc2ccc3nc4n(c(=O)c3c2)CCCC4)cc1	-22	6	1	15	70*	3	nt
COc1cccc(/C=N/NC(=O)c2c(C)nc3ccc(Br)cn23)c1O	-7	49	82*	88*	67*	74*	32
CCc1ccc(-c2cc(C)no2)cc1S(=O)(=O)NCCN1CCC(C)CC1	2	3	2	-7	21	nt	nt
O=C(CSc1nnc(C2CC2)n1CC1CCCO1)Nc1ccc(Cl)cc1 (centres undefined)	0	2	-3	-13	15	nt	nt
CCCCCC[N+](C)(C)CCSSCC[N+](C)(C)CCCCCC	20	6	-1	6	-23	nt	nt
CC(=O)CSc1nc2ccc(Nc3nc(N4CCOCC4)nc(N4CCOCC4)n3)cc2s1	-38	-19	2	-3	21	nt	nt

Screening results deposited in PubChem by several laboratories.
